ADAM17 inh: ADAM17 inhibitors, primary screen, biochemical, QFRET. Disintegrin and metalloproteinase domain-containing protein 17 (Homo sapiens), P78536. inhibition, % at 6.95 µM. AID 720648, 2013. actives 0.83% (n = 370,000). recombinant ADAM17, EDANS/DABCYL FRET peptide cleavage;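 active = inhibition above the mean of compounds lying between control limits plus 3 SD, set per campaign, cut at about 8.5% in these data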;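 also: 0% = DMSO-only wells as the low control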
KLK7 zymogen act: proKLK7 zymogen activators, primary screen, biochemical, fluorescence intensity. purified proKLK7, EDANS-DABCYL substrate fluorescence; 100% is mature enzyme control, 0% vehicle. actives 0.9% (n = 370,000). activation, % at 7 µM;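 active = activation above the mean of all tested compounds plus 3 SD, computed per campaign excluding outliers beyond control limits, cut at about 13% in these data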
Target sequence (P49862 whole entry, looked up): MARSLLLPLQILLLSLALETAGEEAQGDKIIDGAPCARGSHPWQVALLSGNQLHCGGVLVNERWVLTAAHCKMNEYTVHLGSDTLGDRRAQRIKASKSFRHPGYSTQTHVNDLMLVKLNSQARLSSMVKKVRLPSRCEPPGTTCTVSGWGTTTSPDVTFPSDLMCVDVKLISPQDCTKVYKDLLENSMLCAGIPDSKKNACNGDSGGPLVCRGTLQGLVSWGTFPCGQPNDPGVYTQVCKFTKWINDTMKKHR
ADAM10 inh: human ADAM10 inhibitors, primary screen, biochemical, QFRET, HTS; Disintegrin and metalloproteinase domain-containing protein 10 (Homo sapiens), O14672; recombinant ADAM10, EDANS/DABCYL FRET peptide cleavage, 3 h; inhibition, % at 7 µM; actives 0.62% (n = 370,000);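 active = inhibition above a per-campaign cutoff equal to the mean of compounds falling between control-based bounds plus 3 SD, cut at about 20% in these data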;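 also: 0% = DMSO wells while the 100% control is not disclosed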
PLCb3 inh: human PLC-beta3 inhibitors, primary screen, biochemical, fluorescence; 1-phosphatidylinositol 4,5-bisphosphate phosphodiesterase beta-3 (Homo sapiens), Q01970; Purified PLC-beta3, fluorogenic substrate; inhibition, % at 12.2 µM; actives 0.18% (n = 370,000); in the data active = inhibition above about 11%;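 also: 0% = median of compound wells on plate and 100% = full blocker control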
PLCg1 inh: PLC-gamma1 enzyme inhibitors, primary screen, biochemical, fluorescence, purified enzyme; 1-phosphatidylinositol 4,5-bisphosphate phosphodiesterase gamma-1 (Homo sapiens), P19174; fluorogenic substrate; inhibition, % at 12.2 µM; actives 0.84% (n = 370,000); AID 720700, 2013; in the data active = inhibition above about 9.5%
HGIII-sPLA2 inh: human group III sPLA2 inhibitors, primary screen, biochemical, QFRET, BODIPY PC-A2 liposome substrate | QFRET BODIPY PC-A2 liposome hydrolysis, fluorescence | inhibition, % at 12.2 µM | actives 0.56% (n = 370,000) | AID 743126, 2013;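 active = inhibition above mean plus 3 SD of compounds lying within the high and low control bounds, cut at about 19% in these data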;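 also: 0% = median of test compound wells and 100% = no enzyme DMSO wells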
hGIII sPLA2 conf: human group III sPLA2 inhibitors, confirmation, biochemical, QFRET, triplicate; shares compounds with HGIII-sPLA2 inh; actives 34% (n = 2,000); inhibition, % at 12.2 µM; AID 743280, 2014; recombinant hGIII-sPLA2, BODIPY PC-A2 QFRET fluorescence;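 active = mean inhibition across triplicates above the hit cutoff set in the earlier primary screen, cut at about 19% in these data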;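 also: 0% = enzyme with DMSO and 100% = DMSO wells lacking enzyme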
535nm interf: 535nm fluorescence optical interference, confirmation, artefact control for HGIII-sPLA2 inhibitor project, biochemical, QFRET; shares compounds with HGIII-sPLA2 inh; BODIPY FL product fluorescence interference; inhibition, % at 12.2 µM; actives 8.5% (n = 2,000);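 active = average inhibition above the solvent-only control mean plus 3 SD, cut at about 6% in these data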;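 also: 0% = DMSO with substrate plus product and 100% = DMSO with substrate alone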
535nm interf DR: 535nm fluorescence optical interference, dose response, artefact control for HGIII-sPLA2 inhibitor project, biochemical, QFRET | shares compounds with HGIII-sPLA2 inh | BODIPY FL product fluorescence interference, cell-free | IC50, µM | 240 tested, under 10 active | AID 743455, 2014;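 active = IC50 at or below 10 µM; inactive = IC50 above 10 µM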
Starred values were filed as active, the others as inactive; i = inactive; x = not tested or not shown. An excerpt weighted towards active compounds, which were near 3.4% of everything screened.

SMILES	ADAM17 inh	KLK7 zymogen act	ADAM10 inh	PLCb3 inh	PLCg1 inh	HGIII-sPLA2 inh	hGIII sPLA2 conf	535nm interf	others
O=C(CCN1CCN(CCO)CC1)Nc1ccc(OCc2ccccc2)cc1	0	0	-2	2	-1	5	x	x
O=C(NC(=S)N(Cc1ccccc1)c1ccccn1)C1CCCCC1	-2	0	-17	8	0	24*	8	-4
Cc1nn(-c2ccccc2)c(C)c1/C=N/NC(=O)c1cc(-c2ccccc2)n[nH]1	0	0	0	-4	-3	-5	x	x
COC(=O)[C@]12C[C@H](CC(=O)NCc3cccc(C(F)(F)F)c3)C(=O)N(Cc3ccc(Cl)cc3Cl)C1=C[C@H](COCc1ccccc1)O[C@@H]2C	-2	0	-2	2	2	-12	x	x
S=C1NC2(CCCCC2)Cc2ccccc21	1	1	-8	2	3	21*	14	-2
CS/C(N)=N/N=C/c1cc(Br)cc(Br)c1O	3	-22	-10	i	i	38*	34*	6.8*
Cn1c2ccccc2c(=O)c2c(=O)n(C3CCCCC3)c(-c3ccco3)nc21	-4	-1	-11	-56	-40	28*	12	-42
NNC(=S)NCc1ccc2c(c1)OCO2	-6	-1	-16	-38	-27	20*	10	-6
O=C1N/C(=N\N=C\c2cccs2)SC1Cc1cccc(Cl)c1Cl (configuration not stated)	-2	0	-1	-2	0	20*	-11	-3
CC1(NC(=S)NCCO)CCS(=O)(=O)C1 (configuration not stated)	-4	1	-4	2	7	20*	0	-8
Cc1nn(-c2ccccc2)c(C)c1C(=O)OCC(=O)N(C)C1CCS(=O)(=O)C1 (configuration not stated)	-7	0	-11	-7	1	20*	-1	-8
CCCC(=O)NC(c1ccccc1)c1ccc2cccnc2c1O (configuration not stated)	5	0	-2	-38	-16	29*	17	-11
Cc1ccc(Nc2cc(C)nc3ncnn23)c(Cl)c1	0	0	-10	-1	2	-4	x	x
CC(=O)c1ccc(OCC(O)CN2CCN(CC(O)COc3ccc(C(C)=O)cc3)CC2)cc1 (configuration not stated)	0	0	6	3	4	0	x	x
CC(CCN1CCC(C(O)(c2ccccc2)c2ccccc2)CC1)Oc1ccc(OC(F)(F)F)cc1 (configuration not stated)	7	1	10	4	2	-19	x	x
O=C1c2ccccc2NC(c2ccccc2)N1NS(=O)(=O)c1ccccc1 (configuration not stated)	-4	2	-14	-11	-10	2	x	x
Oc1ccccc1/C=N/NC(=S)NC1CC2C=CC1C2 (configuration not stated)	-8	-28	-26	-106	-63	27*	21*	6.2*
O=C(NCCS(=O)(=O)NCc1ccccc1)c1ccccc1	5	0	-10	-4	2	19*	-1	-5
COc1ccc(-n2c(SCC(=O)Nc3ccc(S(=O)(=O)Nc4cc(C)nc(C)n4)cc3)nnc2-c2ccco2)cc1	-1	0	-11	-2	-2	-16	x	x
Fc1ccc(-n2c(-c3ccc4c(c3)OCO4)n[nH]c2=S)cc1Cl	4	0	6	-1	1	23*	34*	5	535nm interf DR=>122
COc1ccccc1C(=O)Oc1ccc(C(C)(C)C)cc1	3	0	16	4	3	-9	x	x
Cc1cc(C)nc(SCc2ccc(C(=O)N/N=C/c3cccc(O)c3O)cc2)n1	5	0	19	-5	-7	26*	38*	-29	535nm interf DR=>122
Cc1ccccc1CS(=O)(=O)Cc1ccc(C(=O)Nc2ccc(F)cc2F)o1	-3	0	-15	-1	0	9	x	x
O=C(NNC(=S)Nc1ccc(Cl)cc1)c1ccccc1	-3	1	6	-7	-2	19*	39*	3	535nm interf DR=>122
Cc1cccc(CN2C(=O)N/C(=C/c3ccc(C)s3)C2=O)c1	3	0	2	-11	-11	-10	x	x
SMILES	ADAM17 inh	KLK7 zymogen act	ADAM10 inh	PLCb3 inh	PLCg1 inh	HGIII-sPLA2 inh	hGIII sPLA2 conf	535nm interf	others
CCOC(=O)[C@]12CCCCC/C=C\1N(Cc1ccc(OC)cc1)C(=O)[C@H]2CC(=O)N1CCSCC1	-2	0	3	1	0	6	x	x
Cc1ccc(C(=O)NC(=S)NNC(=O)c2ccccc2)cc1	4	0	10	-4	4	24*	40*	-4	535nm interf DR=>122
CCCC(=O)NC(c1ccc(OC)cc1)c1ccc2cccnc2c1O (configuration not stated)	4	0	13	-31	-17	24*	15	-9
C=C(C)CN(CC)c1nc(N)c2c(N)nc3c(c2c1C#N)CC(=O)N3C12CC3CC(CC(C3)C1)C2	-3	-2	-28	-77	-64	-5	x	x
COc1ccc2c(c1)C(=O)C(=O)N2CC1COc2ccccc2O1 (configuration not stated)	3	0	1	1	-2	20*	25*	0
CC[n+]1ccc(/C=C/c2ccc(N(C)C)cc2)c2ccccc21	-1	0	-3	-4	3	24*	46*	-11	535nm interf DR=>122
CSc1nc(C)cc(Oc2ccc(OCCOc3ccccc3)nn2)n1	-2	-1	-9	-1	2	-1	x	x
CNc1nn(-c2cccc(Cl)c2)nc1N	0	0	-21	-5	5	22*	35*	3	535nm interf DR=>122
COc1ccccc1-c1nnc2n1N=C(c1ccc3c(c1)OCO3)CS2	2	0	11	4	2	-1	x	x
NC(=S)N/N=C/c1cc([N+](=O)[O-])ccc1Cl	-6	0	-15	-2	4	20*	13	0
CC[n+]1c(/C=C/c2ccc(N(C)C)cc2)ccc2ccccc21	4	0	12	2	0	25*	43*	-14	535nm interf DR=>122
